# ChEMBL document CHEMBL4513216, “Probing the Open Global Health Chemical Diversity Library for Multistage-Active Starting Points for Next-Generation Antimalarials” (ACS Infect Dis, 2020)
# Out of some 68,000 compounds screened, about 2,700 (4%) showed an effect of 50% or more. Only a selection was taken, and strong results are over-represented in it overall.
# Tested on: Plasmodium berghei
# Test: Screen against P. berghei liver stage (PbLuc), transformed with Luciferase, at 2uM
# Assay type: functional, HepG2
# Conditions: tested at 2 uM
row,Structure (SMILES),INHIBITION
1,Cc1ccccc1N1CCN(C(=O)CCc2nncn2C)C(C)C1 (stereo unspecified),-38.81%
2,CCN1CC(C(=O)NCc2noc(Cc3ccccc3)n2)CCC1=O (stereo unspecified),-17.86%
3,CC(Cn1cccn1)NC(=O)Nc1nccs1 (stereo unspecified),43.93%
4,Cc1nc(C)n(CC2CN(CCCc3ccccc3)CCO2)n1 (stereo unspecified),40.72%
5,CCN(Cc1c(F)cccc1F)Cn1nc(C)c2c(C)onc2c1=O,62.13%
6,CC(C)CC(=O)N1CCCC1c1cc(CO)[nH]n1 (stereo unspecified),31.92%
7,CC(C)N(CCCNC(=O)C1CC(=O)N(C)C1)S(C)(=O)=O (stereo unspecified),2.97%
8,CS(=O)(=O)Cc1nc(CNc2ccc(F)c(F)c2)cs1,56.49%
9,CN(Cc1ccc(F)cc1)C(=O)CN1CCCC(Cn2cncn2)C1 (stereo unspecified),2.08%
10,CC(CNC(=O)Nc1ccc(F)cc1Br)N1CCOCC1 (stereo unspecified),74.22%
11,CCO[C@@H]1CCN(C(=O)c2ccc[nH]2)[C@@H]1Cc1cnn(C)c1,5.28%
12,CC(=O)N1CCN(c2nc3c(cnn3C(C)(C)C)c(=O)[nH]2)CC1,-12.08%
13,Cc1nc(C)n(CC2CCCN2CC(=O)Nc2cc(C(C)C)no2)n1 (stereo unspecified),35.42%
14,O=C(NC1CC1)[C@@H]1CCO[C@@H]2CCN(C3CCCC3)C[C@H]21,-0.18%
15,CCC(=O)N1CCC(c2ncc3c(n2)CCNC3)CC1,95.75%
16,Cc1c(C(C)NC(=O)Nc2ccc(F)cc2F)cnn1C (stereo unspecified),-41.11%
17,Cc1ccc(CN2C[C@H](OCC3CCOCC3)[C@H]3COC[C@H]32)o1,18.32%
18,Cc1cc(C)c2nc(CN3CCC(CN)C3)cc(O)c2c1 (stereo unspecified),25.06%
19,CCc1noc(CN(Cc2cccs2)C2CC2)n1,7.85%
20,O=S(=O)(Cc1c(F)cccc1Cl)NCCCN1CCCCCC1,53.19%
21,CC(C)C1CN(C(=O)c2cc(F)cc3[nH]cnc23)CCS1 (stereo unspecified),11.24%
22,Cc1ccc(CN2CC3(CCN(S(=O)(=O)c4ccccc4)C3)C2)o1,31.5%

row,Structure (SMILES),INHIBITION
1,CCN(CCNC(=O)C1CCCN(C(C)=O)C1)c1ccccc1C (stereo unspecified),56.33%
2,CC(NC(=O)NCc1cccnc1N(C)C)c1cccs1 (stereo unspecified),51.31%
3,Cc1ccc(C(=O)Oc2cc(=O)n3cccc(C)c3n2)cc1,-38.95%
4,CCN1CC(COC(=O)c2ccc(N(C)C)cc2F)CC1=O (stereo unspecified),-3.43%
5,NC(=O)C1CN(C(=O)Nc2cc(Cl)cc(Cl)c2)CCO1 (stereo unspecified),80.56%
6,CN(C)C(CNC(=O)NCc1cc[nH]n1)c1ccco1 (stereo unspecified),53.61%
7,Cc1cc(C(F)(F)F)cc(N2C[C@@H](CN3CCOCC3)[C@@H](CO)C2)n1,-18.71%
8,COc1ccc(CC(=O)NC(C)c2nc3cccnc3n2C(C)C)cc1 (stereo unspecified),-39.63%
9,CCN(CC)CC1CCN(C(=O)CCn2cccn2)CC1,-13.06%
10,O=C(Nc1ccccc1)C1CN(C(=O)c2cccs2)CC12CCOCC2 (stereo unspecified),-36.65%
11,c1ncn(CC2CCCN(Cc3nc(C4CC4)no3)C2)n1 (stereo unspecified),-8.84%
12,Cc1ccc(NC2CCN(C(=O)c3ccc(C)o3)CC2)nn1,-47.54%
13,CC(C)c1ncncc1C(=O)N1CCCN(Cc2cccs2)CC1,8.37%
14,CCNC(=O)[C@@H]1CCCN1[C@@H](C(=O)NC)C1CC1,54.01%
15,O=C(c1cc(C2CC2)on1)N1CCC(Oc2ncccc2Cl)CC1,-22.8%
16,O=S(=O)(c1cccnc1)N1CCCCC1CCN1CCOCC1 (stereo unspecified),-13%
17,COc1cc2c(cc1-c1nc3c(cnn3C(C)C(C)C)[nH]1)OCO2 (stereo unspecified),7.67%
18,Cc1ncc2c(c1CNC(=O)C1(C)CC1)CCNC2,51.9%
19,CCc1nc2ccccc2c(=O)n1CC1(O)CCN(CC(=O)OC)CC1,28.64%
20,Cc1ccc2c(c1)SCC(=O)N2CC(=O)N1CCCC1c1cc(C)no1 (stereo unspecified),28.73%
21,CCOc1ccc(C(=O)N(Cc2cnn(C)c2)C(C)C)cc1OCC,23.42%
22,Cc1cc(C(F)(F)F)cc(N2C[C@@H](CN(C)CCO)[C@@H](CO)C2)n1,50.97%

row,Structure (SMILES),INHIBITION
1,COc1ccc(Cc2noc(-c3ccc(NC(C)CO)nc3)n2)cc1 (stereo unspecified),43.44%
2,Cc1cc(C(=O)N2CCCC(n3ccnc3C)C2)c(C)s1 (stereo unspecified),-0.55%
3,O=C(N[C@@H]1CN(Cc2cccs2)[C@@H]2CCCO[C@@H]21)C1CC1,8.91%
4,COCCN1CC[C@@H]2O[C@@H](COCC(=O)N3CCCC3)CC[C@@H]21,-14.49%
5,CNc1cccc(C2CCCN(C(=O)c3ccn(C)n3)C2)n1 (stereo unspecified),15.64%
6,NC(=O)N1CC2(CCNCC2)c2cc(Cl)ccc21,6.12%
7,Cc1cc(C)c(CNC(=O)NCCOc2ccc3c(c2)CCC3)c(=O)[nH]1,14.11%
8,CC(C(=O)N1CCC(Nc2cccnn2)CC1)n1ccnc1 (stereo unspecified),-12.48%
9,COc1ccc(OCC2CCCN(Cc3ccncc3)C2)cc1 (stereo unspecified),-1.29%
10,Cc1nc(C)c(CNCC2CCCn3ccnc32)s1 (stereo unspecified),50.59%
11,Cc1occc1C(=O)N1CCC(C(O)c2ccc(F)cc2)CC1 (stereo unspecified),47.25%
12,CC(C)c1nccn1C1CCCN(C(=O)c2ccsc2)C1 (stereo unspecified),-12.41%
13,O=C(O)c1cc(S(=O)(=O)Nc2cc(F)ccc2F)cc2c1OCCO2,-41.21%
14,Cc1cnn(CC2CCCN2Cc2coc(-c3ccc(F)cc3)n2)c1 (stereo unspecified),7.8%
15,N[C@@H]1CCN(Cc2ccccc2CS(=O)(=O)c2ccccc2)C[C@H]1O,83.98%
16,Cn1cc(-c2nc(CN3CCN(CCO)CC3)cs2)cn1,53.03%
17,CC(C)CN1CCC2(COCc3cnc(-c4ccccc4)nc32)C1 (stereo unspecified),5.22%
18,Nc1nccc(N2CCC(c3cc(Cc4ccccc4)n[nH]3)CC2)n1,56.33%
19,Cc1ccc2nc(CN3CCN(C4CCCCC4)C(=O)C3)cc(O)c2c1,-17.17%
20,O=C([C@@H]1C[C@@H]2CCN(C3CCOCC3)C[C@H]2O1)N1CCCC1,-26.64%
21,CCc1nnc2n1CCN(C(=O)C(C)COCc1ccccc1)C2 (stereo unspecified),-32.2%
22,Cc1cccc(=O)n1CCC(=O)N1CC[C@@](O)(C2CCC2)[C@H](C)C1,-11.55%

row,Structure (SMILES),INHIBITION
1,CCCc1noc(C2CCN(C(=O)C3CCCO3)CC2)n1 (stereo unspecified),15.58%
2,COc1cccc(Cn2cc(N3C(=O)[C@H]4CCCC[C@H]4C3=O)cn2)c1,-3.8%
3,CN(C)C(=O)N1CCO[C@@H]2CC(COCc3cccnc3)C[C@H]21 (stereo partly specified),20.01%
4,COC(=O)CC(NC(=O)CCCn1cccn1)c1ccc(Cl)cc1 (stereo unspecified),-18.57%
5,COc1ccc(C)cc1CN1CCN(Cc2nccn2C)C(C)C1 (stereo unspecified),50.61%
6,Cc1cc(N2CCCC2(C)c2nc(C)cc(C(=O)N(C)C)n2)ncn1 (stereo unspecified),-27.61%
7,NC(=O)CN1CCCC(CCCc2ccccn2)(C(N)=O)C1 (stereo unspecified),12.8%
8,Cc1nc(CN2CCC3(CC2)CCN(C(=O)c2cscn2)C3)cs1,36.75%
9,Cn1ncc2c(=O)[nH]c(CN(Cc3ccco3)C3CC3)nc21,5.09%
10,Cc1nn(C)c(Oc2ccccc2)c1CNC1CCOc2ccccc21 (stereo unspecified),-15.64%
11,CC1CCc2nn(CCNC(=O)c3cccs3)c(=O)cc2C1 (stereo unspecified),28.82%
12,Nc1cc(O)nc(CCNC(=O)CC[C@@H]2CCCN3CCCC[C@H]23)n1,26.81%
13,CCc1nsc(N2CCN(C(=O)COc3ccccc3)CC2)n1,61.82%
14,CNC(=O)c1cc2c(nc1N(C)C)CCN(c1ncc(C)cn1)CC2,-37.2%
15,COc1ccc(Cl)cc1C(=O)N1C[C@H](C(C)C)[C@@H](N)C1,5.88%
16,CCc1nc(C(=O)N2CCCCC2)nn1-c1ccccc1Cl,-41.76%
17,N#Cc1cccc(CNC(=O)NC2CCN(CC(F)F)CC2)c1,67.51%
18,CCC(CC)c1cc(CNC(=O)N2CCC(CO)CC2)on1,-11.8%
19,COc1ccc2c(c1)CCCC2CC(=O)NCC(C)(C)C(=O)O (stereo unspecified),53.98%
20,CN(C)CC(=O)N1CCN(c2cc(N3CCCC3CO)ncn2)CC1 (stereo unspecified),-23.06%
21,CN(Cc1nc2ccccc2c(=O)[nH]1)C1CC(=O)N(C2CC2)C1=O (stereo unspecified),-68.81%
22,CC(C)Nc1ncnc2c1CCN(C(=O)NCc1cccc(F)c1)CC2,-36.75%

row,Structure (SMILES),INHIBITION
1,Cc1ncsc1CCN(C)Cc1ccc(Br)o1,34.18%
2,Cc1cnn(CCNCc2nc(-c3ccccc3Cl)no2)c1,73.05%
3,CSc1ccc(C(=O)C2CCCN(C(=O)Cn3cnnn3)C2)cc1 (stereo unspecified),41.68%
4,Fc1ccccc1Cn1c(C2CCNCC2)cc2cccnc21,-23.54%
5,COc1ccnc(N2CCN(C(=O)N3CCOCC3)CC2)n1,58.05%
6,Cc1ccc(C2c3c(n[nH]c3C)N=C3COC(=O)C32)cc1C (stereo unspecified),28.23%
7,CCC(C)C(=O)N(C)Cc1cc(F)ccc1N1CCC(OC)CC1 (stereo unspecified),15.56%
8,O=C(Cc1ccc(CO)cc1)N1CCN(c2ccccc2Cl)C(=O)C1,47.76%
9,CCN(CC)c1ncc(Cl)c(C(=O)NC2CCC(O)CC2)n1 (stereo unspecified),-2.22%
10,CCc1[nH]ncc1C(=O)N1CCN(c2nc(C)cc(OC)n2)CC1,51.83%
11,Cc1nnsc1C(=O)N1C[C@@H]2CC[C@H]1CN(c1cnccn1)C2,28.73%
12,CC(=O)N1CCCC1c1nc(N(C)C)ncc1-c1ccccc1 (stereo unspecified),7.47%
13,CS(=O)(=O)c1ccc(O[C@H]2COCCN(Cc3ccncc3)C2)cc1,50.91%
14,CCN1CCC2(CCC1=O)CN(c1cnc3ccccc3n1)CCN2C (stereo unspecified),-40.52%
15,CCN(Cc1ccco1)C(=O)NCc1nnc2n1CCC2,11.78%
16,Cc1ccccc1[C@@H]1CN(Cc2c(C)noc2C)C[C@H]1C(=O)O,-18.65%
17,CN(Cc1csc(-c2cccs2)n1)Cc1cccnc1N,27.47%
18,CCc1ccc(S(=O)(=O)N2CCCC3(CCCN3S(C)(=O)=O)C2)cc1 (stereo unspecified),28.41%
